Potency and outcome data for eight compounds are collected here from PubChem BioAssay (Tox21).

For assay [1], the target named is Progesterone receptor (Homo sapiens) (UniProt P06401). Nature of the assay: qHTS assay to identify small molecule agonists of the progesterone receptor (PR) signaling pathway (AID 1346784; calls by dose curve; further: nearly all actives have a fitted effect of over 30% in size). In a few lines: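 PR-UAS-bla HEK 293T cells (beta-lactamase reporter under UAS) in 2% charcoal-stripped FBS, dosed with 23 nL compound after 6 hr, incubated 16hr at 37C. LiveBLAzer B/G FRET substrate added, fluorescence read after 2 hours.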

For assay [2] the target is unchanged. Nature of the assay: qHTS assay to identify small molecule antagonists of the progesterone receptor (PR) signaling pathway (AID 1346795; active means well fitted inhibition curve with a large enough effect in the signal ratio in the repeat runs, not every such curve was filed as active; the % refers to the signal ratio). In a few lines: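 PR-UAS-bla HEK293T cells with beta-lactamase reporter under UAS control, in 2% charcoal-stripped FBS, treated with compounds plus 1 nM promegestone (R5020, final) for 16 hr at 37C. Read-out: FRET beta-lactamase substrate fluorescence after 2 hr at room temperature.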

Assay [3] can be described thus: qHTS assay to identify small molecule antagonists of the progesterone receptor (PR) signaling pathway - cell viability counter screen (AID 1346798). Further: series mostly up to about 92 µM; nearly all actives have a fitted effect of over 50% in size. An outline of the steps:
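PR-UAS-bla HEK293T cells, 3,000/well in 2% charcoal-stripped FBS medium, dosed with compounds plus R5020 agonist and incubated 16 h at 37C. Viability then measured in the same wells by CellTiter-Glo luminescence after 30 min at RT.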

The nature of assay [4]: qHTS assay to identify small molecule agonists of the progesterone receptor (PR) signaling pathway - cell viability counter screen (AID 1346799; calls by dose curve; further: nearly all actives have a fitted effect of over 45% in size). In a few lines:
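Counter screen in the PR-UAS-bla HEK293T wells (2% charcoal-stripped FBS, 16 h compound exposure at 37 C) after the bla read. CellTiter-Glo added, 30 min at room temperature, luminescence read as cell viability.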

Assay [5] can be described thus: qHTS assay to identify small molecule antagonists of the TGF-beta/Smad signaling pathway - cell viability counter screen (AID 1346824). Further: nearly all actives have a fitted effect of over 50% in size. In a few lines:
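Cytotoxicity counter-screen run in the same wells as the beta-lactamase Smad reporter read: CellTiter-Glo luminescence after 30 min at room temperature. HEK 293T SBE-bla cells had 5 hr compound exposure at 37 C with TGF-beta1 (0.25 ng/mL stock).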

The nature of assay [6]: qHTS assay to identify small molecule agonists of the TGF-beta/Smad signaling pathway - cell viability counter screen (AID 1346829). Further: top concentration of the series differs between compounds; nearly all actives have a fitted effect of over 45% in size. In a few lines: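 Same-well cytotoxicity: CellTiter-Glo added after the 2 hr room-temperature beta-lactamase substrate step, luminescence measured 30 min later; cells had 5 hr of compound at 37 C.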
Assay [7] can be described thus: qHTS assay to identify small molecule agonists of the TGF-beta/Smad signaling pathway (AID 1346859; active means well fitted activation curve with a large enough effect in the signal ratio in the repeat runs, not every such curve was filed as active; the % refers to the signal ratio; further: series mostly up to about 77 µM). An outline of the steps: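 SBE-bla HEK293T cells plated overnight, then compound exposure for 5 h at 37 C. Beta-lactamase reporter read with LiveBLAzer B/G FRET substrate after 2 h at room temperature, fluorescence at 405 nm excitation, 460/530 nm emission.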
For assay [8], the target named is Thyrotropin-releasing hormone receptor (Homo sapiens) (UniProt P34981). Nature of the assay: qHTS assay to identify small molecule antagonists of the thyrotropin-releasing hormone receptor (TRHR) signaling pathway (AID 1346877; active means well fitted inhibition curve with a large enough effect in the repeat runs, not every such curve was filed as active; further: series mostly up to about 51 µM). An outline of the steps:
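Antagonism is measured as suppression of the calcium response to 1 nM TRH in TRHR-HEK293 cells that have been dye-loaded for 2 h at 37 °C after overnight plating. Each compound is tested at 15 concentrations in triplicate.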

Assay [9] shares this target. Nature of the assay: qHTS assay to identify small molecule agonists of the thyrotropin-releasing hormone receptor (TRHR) signaling pathway (AID 1346891; calls by dose curve; further: series mostly up to about 58 µM). An outline of the steps: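 HEK293 cells expressing TRHR plated 18 h at 37 C/5% CO2, calcium dye-loaded 2 h at 37 C, then compound added (agonist mode); kinetic calcium fluorescence read 3 min at 1 s intervals; 15 concentrations in triplicate.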

Assay [10] is described as follows: Human pregnane X receptor (PXR) small molecule agonists, qHTS cell viability counter screen (AID 1346977). Further: nearly all actives have a fitted effect of over 50% in size. In a few lines:
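PXR-Luc HepG2 cells (2,000/well, 5% charcoal-stripped FBS) preincubated 5 hr, then exposed to compounds 24 hr at 37 C. Viability read in the same wells by CellTiter-Fluor fluorescence, reagent added at 23 hr, 1 hr incubation.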

Assay [11] can be described thus: Caspase-3/7 induction in HepG2 cells by small molecules, qHTS assay (AID 1346978). Further: nearly all actives have a fitted effect of over 15% in size. An outline of the steps:
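Caspase-3/7 induction was measured by Caspase-Glo 3/7 luminescence (30 min, room temperature) after a 17 hr compound exposure of wild-type HepG2 cells seeded at 2,000 per well and pre-incubated 5 hr.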

Assay [12] in a line: Caspase-3/7 induction in CHO-K1 cells by small molecules, qHTS cell viability counter screen (AID 1346979). Further: nearly all actives have a fitted effect of over 35% in size. In a few lines: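 Wild-type CHO-K1 cells (1,500/well) treated with compound after 5 h plating; after 16 h at 37C, viability read as CellTiter-Fluor fluorescence following 1 h reagent incubation, in the same wells as the caspase read.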
Assay [13] can be described thus: Caspase-3/7 induction in CHO-K1 cells by small molecules, qHTS assay (AID 1346980). Further: nearly all actives have a fitted effect of over 15% in size. In a few lines: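 Luminescent Caspase-Glo 3/7 read (30min, room temperature) quantified apoptosis induction. Cells were wild-type CHO-K1, treated with compound for 17hr at 37 C and 5% CO2.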
Assay [14] is described as follows: Caspase-3/7 induction in HepG2 cells by small molecules, qHTS cell viability counter screen (AID 1346981). Further: series mostly up to about 92 µM; nearly all actives have a fitted effect of over 30% in size. An outline of the steps:
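Cell viability is measured as a cytotoxicity counter screen alongside the Caspase-Glo 3/7 readout in identical wells. Wild-type HepG2 cells are treated with test compounds for 16 hr at 37 C before CellTiter-Fluor addition and a 1-hr incubation.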

In assay [15] the target is Nuclear receptor subfamily 1 group I member 2 (Homo sapiens) (UniProt O75469). Nature of the assay: Human pregnane X receptor (PXR) small molecule agonists, qHTS assay (AID 1346982). Further: nearly all actives have a fitted effect of over 35% in size. An outline of the steps: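 Cells: HepG2 stably carrying PXR-Luc. Medium held 5% charcoal-stripped FBS. Compounds in DMSO added after 5 hr plating, incubated 24 hr, then luminescence quantified with ONE-Glo.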

For assay [16], the target named is Cytochrome P450 2D6 (Homo sapiens) (UniProt P10635). Nature of the assay: Cytochrome P450 Family 2 Subfamily D Member 6 (CYP2D6) small molecule antagonists: luciferase reporter qHTS assay (AID 1671196). Further: nearly all actives have a fitted effect of over 50% in size. Further: potency means the concentration at half of the fitted maximal effect. An outline of the steps: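 Enzyme and proluciferin substrate were first combined with test chemical for 10 min at room temperature. Adding NADPH regeneration solution started a 1 h reaction, stopped with luciferin detection reagent and read by luminescence 20 min later.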

Assay [17] has as its target Cytochrome P450 2C19 (Homo sapiens) (UniProt P33261). Nature of the assay: Cytochrome P450 Family 2 Subfamily C Member 19 (CYP2C19) small molecule antagonists: luciferase reporter qHTS assay (AID 1671197). Further: nearly all actives have a fitted effect of over 65% in size. Further: potency means the concentration at half of the fitted maximal effect. In a few lines: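 Quantitative high-throughput screen of the Tox21 library using CYP2C19 with proluciferin substrate. Reaction: NADPH regeneration, 37C, 1 h, after 10 min compound preincubation at room temperature. Readout: luminescence.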

SMILES strings stand for the structures. Several values for one entry are separate records, joined by “and”; a condition that tells them apart may be missing. Equal values may be shown once. Results filed as inconclusive are left out. Activity calls are given as the source filed them. Unless noted, the call rests on the fitted dose curve; in most records, active means well fitted curve in the direction sought with a large enough effect in the repeat runs; inconclusive means weak or mixed curves; inactive means no such curve, though single readings can be large; an effect the other way counts as inactive or inconclusive.

Sequence of Progesterone receptor (Homo sapiens) (P06401 whole entry, looked up): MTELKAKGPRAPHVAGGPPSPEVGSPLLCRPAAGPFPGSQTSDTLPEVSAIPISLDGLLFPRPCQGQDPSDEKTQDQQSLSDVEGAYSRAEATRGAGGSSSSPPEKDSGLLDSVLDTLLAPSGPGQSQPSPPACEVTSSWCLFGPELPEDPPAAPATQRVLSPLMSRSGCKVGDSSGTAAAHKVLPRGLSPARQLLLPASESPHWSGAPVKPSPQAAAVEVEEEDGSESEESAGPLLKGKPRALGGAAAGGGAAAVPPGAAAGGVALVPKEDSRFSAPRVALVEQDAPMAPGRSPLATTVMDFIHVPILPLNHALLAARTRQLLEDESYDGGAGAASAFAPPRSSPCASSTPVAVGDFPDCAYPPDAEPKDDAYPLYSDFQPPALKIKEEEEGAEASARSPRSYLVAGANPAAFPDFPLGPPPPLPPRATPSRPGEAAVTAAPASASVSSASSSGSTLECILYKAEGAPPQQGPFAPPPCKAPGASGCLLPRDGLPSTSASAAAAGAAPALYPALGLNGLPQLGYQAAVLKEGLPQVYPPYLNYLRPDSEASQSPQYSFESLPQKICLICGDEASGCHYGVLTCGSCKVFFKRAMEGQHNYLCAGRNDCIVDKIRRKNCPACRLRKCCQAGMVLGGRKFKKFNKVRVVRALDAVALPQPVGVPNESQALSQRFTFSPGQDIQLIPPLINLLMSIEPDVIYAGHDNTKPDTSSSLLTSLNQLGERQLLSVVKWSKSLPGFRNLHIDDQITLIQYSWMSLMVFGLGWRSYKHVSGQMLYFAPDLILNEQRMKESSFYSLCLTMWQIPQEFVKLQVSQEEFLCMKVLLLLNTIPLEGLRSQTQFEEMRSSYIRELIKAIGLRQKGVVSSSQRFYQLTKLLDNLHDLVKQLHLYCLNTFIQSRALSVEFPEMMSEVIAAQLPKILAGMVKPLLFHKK
Sequence of Cytochrome P450 2D6 (Homo sapiens) (P10635 whole entry, looked up): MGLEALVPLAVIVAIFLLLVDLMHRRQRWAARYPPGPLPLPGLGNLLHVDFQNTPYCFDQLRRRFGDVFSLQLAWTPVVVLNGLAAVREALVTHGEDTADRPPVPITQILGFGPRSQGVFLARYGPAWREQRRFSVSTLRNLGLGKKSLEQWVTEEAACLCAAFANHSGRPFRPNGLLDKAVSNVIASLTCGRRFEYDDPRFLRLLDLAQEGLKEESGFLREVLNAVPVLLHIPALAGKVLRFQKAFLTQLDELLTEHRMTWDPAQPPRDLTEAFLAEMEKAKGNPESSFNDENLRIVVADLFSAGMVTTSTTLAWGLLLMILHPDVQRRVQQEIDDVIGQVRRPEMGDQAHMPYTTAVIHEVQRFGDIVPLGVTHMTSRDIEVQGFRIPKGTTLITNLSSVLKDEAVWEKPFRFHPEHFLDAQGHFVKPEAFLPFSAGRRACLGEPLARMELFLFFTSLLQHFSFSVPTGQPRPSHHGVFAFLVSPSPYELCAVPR
Sequence of Thyrotropin-releasing hormone receptor (Homo sapiens) (P34981 whole entry, looked up): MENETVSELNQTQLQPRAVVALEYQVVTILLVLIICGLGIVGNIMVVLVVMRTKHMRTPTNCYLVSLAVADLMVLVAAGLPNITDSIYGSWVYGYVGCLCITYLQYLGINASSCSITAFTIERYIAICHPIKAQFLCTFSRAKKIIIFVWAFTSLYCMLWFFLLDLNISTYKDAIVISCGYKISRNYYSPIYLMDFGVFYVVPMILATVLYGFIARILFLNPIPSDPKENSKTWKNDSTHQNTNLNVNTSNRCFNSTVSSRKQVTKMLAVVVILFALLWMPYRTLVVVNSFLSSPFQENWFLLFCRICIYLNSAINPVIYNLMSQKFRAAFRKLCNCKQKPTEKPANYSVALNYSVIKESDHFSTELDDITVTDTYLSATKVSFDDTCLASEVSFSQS
Sequence of Cytochrome P450 2C19 (Homo sapiens) (P33261 whole entry, looked up): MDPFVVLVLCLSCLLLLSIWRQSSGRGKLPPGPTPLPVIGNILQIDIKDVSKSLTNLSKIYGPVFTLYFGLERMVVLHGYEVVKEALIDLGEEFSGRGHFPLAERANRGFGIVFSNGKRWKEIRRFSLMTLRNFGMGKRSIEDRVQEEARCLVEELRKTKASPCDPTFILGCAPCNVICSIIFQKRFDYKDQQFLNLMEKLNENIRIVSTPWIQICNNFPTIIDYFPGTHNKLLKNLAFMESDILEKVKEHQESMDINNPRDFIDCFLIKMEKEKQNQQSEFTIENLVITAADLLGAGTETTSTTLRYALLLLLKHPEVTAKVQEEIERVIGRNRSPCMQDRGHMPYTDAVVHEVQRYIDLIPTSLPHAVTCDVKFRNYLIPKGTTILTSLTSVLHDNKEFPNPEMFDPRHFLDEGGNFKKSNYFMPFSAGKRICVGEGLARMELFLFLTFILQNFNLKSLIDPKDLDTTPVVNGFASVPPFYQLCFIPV
Sequence of Nuclear receptor subfamily 1 group I member 2 (Homo sapiens) (O75469 whole entry, looked up): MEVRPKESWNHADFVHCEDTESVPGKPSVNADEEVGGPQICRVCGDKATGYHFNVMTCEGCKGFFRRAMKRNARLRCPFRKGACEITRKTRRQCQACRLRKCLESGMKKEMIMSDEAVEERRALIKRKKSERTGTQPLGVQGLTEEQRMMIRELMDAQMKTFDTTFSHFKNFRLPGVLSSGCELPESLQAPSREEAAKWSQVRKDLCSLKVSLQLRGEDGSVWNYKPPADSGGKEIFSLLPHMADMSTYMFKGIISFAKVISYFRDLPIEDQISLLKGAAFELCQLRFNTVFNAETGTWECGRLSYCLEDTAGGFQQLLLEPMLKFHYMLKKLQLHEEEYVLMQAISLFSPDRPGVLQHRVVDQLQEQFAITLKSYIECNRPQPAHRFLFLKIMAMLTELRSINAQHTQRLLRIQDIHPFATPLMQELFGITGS

For `CCCCC(=O)O`, the Potency entry in assay [1], in assay [2], in assay [3], in assay [4], in assay [5] and in assay [6] was “inactive” each time. Moreover, the Potency entry in assay [7], in [8], in [10], in assay [11], in assay [12] and in assay [13] was “inactive” throughout. For the same compound, the Potency result in assay [14], in [15], in [16] and in [17] was “inactive” throughout. Moreover, the compound was classed as inactive in assay [9].
Turning to `CC(=O)OCCC(C)C`, the Potency entry in assay [1], in [2], in assay [3], in [4], in assay [5] and in assay [6] was “inactive” each time. Besides, the Potency result in assay [7], in [8], in assay [10], in assay [11], in assay [12] and in [13] was “inactive” each time. Also, the Potency entry in assay [14], in [15] and in assay [16] was “inactive” each time. For the same compound, in [9], the call was inactive. Also, in assay [17], the Potency is 79.7 µM (active).
As for `CCCN(CCC)C(=O)SCC`, the Potency entry in assay [1], in assay [2], in assay [3], in assay [4], in [5] and in [6] was “inactive” each time. Further, the Potency entry in assay [7], in [8], in assay [10], in assay [11], in [12] and in assay [13] was “inactive” throughout. Further, the Potency result in [14], in [15], in assay [16] and in [17] was “inactive” throughout. For the same compound, in assay [9], the compound was classed as inactive.
On to `Cc1ncc(CO)c(CO)c1O`, for which the Potency entry in [1], in [2], in assay [3], in assay [4], in assay [5] and in [6] was “inactive” in each case. In addition, the Potency entry in [7], in assay [8], in assay [10], in assay [11], in assay [12] and in assay [13] was “inactive” each time. Besides, the Potency entry in assay [14], in assay [15], in assay [16] and in [17] was “inactive” each time. Also, the call in assay [9] was inactive.
Regarding `CC(=O)CC(=O)N(C)C`, the Potency result in [1], in [2], in assay [3], in [4], in assay [5] and in assay [6] was “inactive” each time. Also, the Potency entry in assay [7], in assay [8], in [10], in [11], in [12] and in assay [13] was “inactive” in each case. The Potency result in assay [14], in assay [15], in [16] and in assay [17] was “inactive” in each case. In addition, the compound was called inactive in [9].
Take `CCCCCNCCCCC`: the Potency entry in [1], in assay [2], in assay [3], in assay [4], in assay [5] and in [6] was “inactive” throughout. The Potency entry in assay [7], in assay [8], in assay [10], in [11], in assay [12] and in assay [13] was “inactive” in each case. In addition, the Potency entry in [14], in [15] and in assay [17] was “inactive” throughout. Moreover, in assay [9], the result was inactive. In assay [16], the Potency was 36.4 µM (active).
With `C[n+]1ccn(CCO)c1`, the Potency result in assay [1], in assay [2], in [3], in [4], in assay [5] and in [6] was “inactive” each time. The Potency entry in assay [7], in assay [8], in assay [11], in assay [12], in [13] and in [14] was “inactive” each time. The Potency entry in assay [15], in assay [16] and in assay [17] was “inactive” in each case. Moreover, the compound was classed as inactive in assay [9].
For the compound `Brc1ccc(Oc2ccc(Br)cc2)cc1`, the Potency result in [1], in [2], in assay [3], in [4], in assay [5] and in assay [6] was “inactive” throughout. Besides, the Potency result in assay [7], in assay [8], in assay [11], in assay [12], in [13] and in assay [14] was “inactive” throughout. For the same compound, the Potency result in assay [15] and in assay [16] was “inactive” each time. Besides, the compound was classed as inactive in assay [9]. In addition, the Potency in assay [17] is 12.6 µM (active) and 5.03 µM (active).
